Assay [1] concerns the target Androgen receptor (Homo sapiens) (UniProt P10275). Kind of assay: qHTS assay to identify small molecule antagonists of the androgen receptor (AR) signaling pathway using the MDA cell line in the presence of 0.5 nM R1881 (AID 1259243). Note: nearly all actives have a fitted effect of over 50% in size. Note: potency is the fitted concentration of half-maximal effect. In short, it runs like this: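 Antagonist mode quantitative HTS in MDA-kb2 MMTV-luciferase cells, agonist R1881 at 0.5 nM final, 16 hr exposure at 37C and 0% CO2, luminescent detection.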

Assay [2] can be described thus: qHTS assay to identify small molecule HDAC inhibitors (AID 1259364). Note: potency is the fitted concentration of half-maximal effect.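 Note: wild-type HCT-116 cells with endogenous class I/II HDAC activity; nearly all actives have a fitted effect of over 45% in size.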 The procedure, abridged:
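Quantitative high-throughput format: overnight-seeded HCT-116 cells got compounds for 2 hr at 37C; HDAC-Glo I/II reagent added, 30 min RT, luminescence measured.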
On the technique in general: qHTS replaces the single test concentration by a dilution series.

Assay [3] can be described thus: qHTS assay to identify small molecule agonists of the sonic hedgehog signaling (Shh) pathway - cell viability counter screen (AID 1259366). Note: nearly all actives have a fitted effect of over 50% in size. Note: potency is the fitted concentration of half-maximal effect. The procedure, abridged: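 Cytotoxicity counter screen run in the same wells as the Shh reporter assay. NIH/3T3 cells carrying a Gli1 response element–driven luciferase were treated with DMSO-dissolved compounds for 24hr, and live-cell protease activity was measured with CellTiter-Fluor.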

Assay [4] is described as follows: qHTS assay to identify small molecule antagonists of the sonic hedgehog signaling (Shh) pathway - cell viability counter screen (AID 1259367). Note: nearly all actives have a fitted effect of over 55% in size. Note: potency is the fitted concentration of half-maximal effect. In short, it runs like this: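 Cytotoxicity was assessed in parallel with Shh reporter activity by measuring live-cell protease fluorescence (CellTiter-Fluor) in NIH/3T3 cells stably carrying Gli1-Luc, treated with compound under conditioned medium stimulation for 23 hr plus 1 hr reagent incubation.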

Assay [5] in a line: qHTS assay to identify small molecule agonists of the sonic hedgehog signaling (Shh) pathway (AID 1259368; calls by dose curve;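 note: NIH/3T3-derived 3T3Gli1-Luc cells carrying a stable Gli1-driven firefly luciferase reporter; series mostly up to about 92 µM; nearly all actives have a fitted effect of over 15% in size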). In short, it runs like this: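 Quantitative high-throughput format using a Gli1-driven firefly luciferase reporter line derived from NIH/3T3 cells. After a 24 hr compound treatment at 37 C and 5% CO2, luminescence reported Gli1 response element activity.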
A short description of assay [6]: qHTS assay to identify small molecule antagonists of the sonic hedgehog signaling (Shh) pathway (AID 1259369; calls by dose curve; note: nearly all actives have a fitted effect of over 45% in size; note: potency is the fitted concentration of half-maximal effect). The procedure, abridged:
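Stable Gli1-Luc reporter NIH/3T3 clone; quantitative HTS in stimulated mode with conditioned medium. Luminescence measured after 24hr compound treatment at 37 C.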

The target in assay [7] is Estrogen receptor beta (Homo sapiens) (UniProt Q92731). Nature of the assay: qHTS assay to identify small molecule agonists of the estrogen receptor beta (ER-beta) signaling pathway (AID 1259377; active = well fitted activation curve with a large enough effect in the signal ratio in the repeat runs, not every such curve was filed as active; the % refers to the signal ratio). In short, it runs like this:
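HEK293T ER-beta-UAS-bla; 2% charcoal-stripped FBS; cells pre-incubated 6 hr, compound 16 hr, 37C/5% CO2; LiveBLAzer B/G FRET substrate 2 h RT; fluorescence intensity read.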

Assay [8] deals with Estrogen receptor (Homo sapiens) (UniProt P03372). Kind of assay: qHTS assay to identify small molecule antagonists of the estrogen receptor alpha (ER-alpha) signaling pathway using the BG1 cell line in the presence of 0.1 nM 17-beta-estradiol (AID 1259244). Note: nearly all actives have a fitted effect of over 50% in size. Note: potency is the fitted concentration of half-maximal effect. The procedure, abridged:
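Reporter is a stably transfected luciferase under four estrogen responsive elements in VM7Luc4E2 cells expressing native full-length ER-alpha; inhibition of 0.1 nM (final) 17beta-estradiol-driven signal over 22 h is read by luminescence.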

The nature of assay [9]: qHTS assay to identify small molecule HDAC inhibitors - cell viability counter screen (AID 1259365). Note: series mostly up to about 92 µM; nearly all actives have a fitted effect of over 50% in size. In short, it runs like this: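 Luminescence from CellTiter-Glo, developed 30min at room temperature, reports viability of wild-type HCT-116 cells treated 2hr with compounds at 37 C and 5% CO2 after overnight plating.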
A short description of assay [10]: qHTS assay to identify small molecule phospholipidosis (PLD) inducers (AID 1259344; active = well fitted curve in the direction sought with a large enough effect; an effect the other way counts as inactive or inconclusive). In short, it runs like this:
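Cells (HepG2, 900 per well) attach for 4 h, receive LipidTOX Red and compound together, incubate 24 h at 37 C, are fixed 30 min with paraformaldehyde/Hoechst, then imaged at one site per well.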

Among the data in PubChem BioAssay (Tox21) are Potency values, retold here.

Structures are written as SMILES. Several values for one entry are separate records, joined by “and”; a condition that tells them apart may be missing. Equal values may be shown once. Values without a mark were called inactive. Inconclusive results are not listed. Activity calls are given as the source filed them. Unless noted, calls come from the whole dose curve; as a rule, active = well fitted curve in the direction sought with a large enough effect in the repeat runs; inconclusive = weak or mixed curves; inactive = no such curve, though single readings can be large; an effect the other way counts as inactive or inconclusive.

Androgen receptor (Homo sapiens), sequence (P10275 whole entry, looked up): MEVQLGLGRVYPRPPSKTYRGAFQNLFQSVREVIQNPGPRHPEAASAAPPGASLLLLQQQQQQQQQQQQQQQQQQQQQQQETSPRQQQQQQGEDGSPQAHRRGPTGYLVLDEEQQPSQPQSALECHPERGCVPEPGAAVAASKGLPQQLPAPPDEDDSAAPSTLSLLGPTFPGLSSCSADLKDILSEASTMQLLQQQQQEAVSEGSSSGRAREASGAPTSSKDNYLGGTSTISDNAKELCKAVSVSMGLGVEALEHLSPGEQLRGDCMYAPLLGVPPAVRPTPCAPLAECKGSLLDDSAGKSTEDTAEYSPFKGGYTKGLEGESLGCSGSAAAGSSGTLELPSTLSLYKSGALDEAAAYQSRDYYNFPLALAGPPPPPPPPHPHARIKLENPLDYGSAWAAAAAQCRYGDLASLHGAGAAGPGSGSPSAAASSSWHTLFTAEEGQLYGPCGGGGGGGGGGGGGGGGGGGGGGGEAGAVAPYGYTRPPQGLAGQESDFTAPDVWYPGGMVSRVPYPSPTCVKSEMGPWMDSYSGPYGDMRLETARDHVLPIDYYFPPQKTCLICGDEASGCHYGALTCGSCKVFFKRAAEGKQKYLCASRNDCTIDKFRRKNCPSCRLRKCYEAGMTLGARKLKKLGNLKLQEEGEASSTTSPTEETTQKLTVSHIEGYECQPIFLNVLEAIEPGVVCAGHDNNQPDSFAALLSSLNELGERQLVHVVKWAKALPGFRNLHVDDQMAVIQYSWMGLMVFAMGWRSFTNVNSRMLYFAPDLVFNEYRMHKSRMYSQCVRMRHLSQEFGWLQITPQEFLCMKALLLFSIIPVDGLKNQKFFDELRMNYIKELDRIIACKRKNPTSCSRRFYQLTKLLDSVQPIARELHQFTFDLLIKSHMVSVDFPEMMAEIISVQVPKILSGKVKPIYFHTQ
Estrogen receptor beta (Homo sapiens), sequence (Q92731 whole entry, looked up): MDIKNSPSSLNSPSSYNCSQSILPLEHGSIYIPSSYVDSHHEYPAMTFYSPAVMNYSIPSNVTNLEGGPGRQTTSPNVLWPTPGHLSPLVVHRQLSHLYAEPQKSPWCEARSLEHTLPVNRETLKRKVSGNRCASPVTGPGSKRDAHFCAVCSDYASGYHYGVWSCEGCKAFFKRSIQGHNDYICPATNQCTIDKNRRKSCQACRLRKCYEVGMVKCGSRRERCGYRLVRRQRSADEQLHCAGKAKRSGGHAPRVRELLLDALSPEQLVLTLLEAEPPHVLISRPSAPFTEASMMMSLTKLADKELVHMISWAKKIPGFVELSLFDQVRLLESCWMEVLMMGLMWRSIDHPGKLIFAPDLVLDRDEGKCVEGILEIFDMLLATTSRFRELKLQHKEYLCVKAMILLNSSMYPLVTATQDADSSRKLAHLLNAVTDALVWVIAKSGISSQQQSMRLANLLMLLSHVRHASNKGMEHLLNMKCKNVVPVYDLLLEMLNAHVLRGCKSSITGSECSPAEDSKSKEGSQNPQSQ
Estrogen receptor (Homo sapiens), sequence (P03372 whole entry, looked up): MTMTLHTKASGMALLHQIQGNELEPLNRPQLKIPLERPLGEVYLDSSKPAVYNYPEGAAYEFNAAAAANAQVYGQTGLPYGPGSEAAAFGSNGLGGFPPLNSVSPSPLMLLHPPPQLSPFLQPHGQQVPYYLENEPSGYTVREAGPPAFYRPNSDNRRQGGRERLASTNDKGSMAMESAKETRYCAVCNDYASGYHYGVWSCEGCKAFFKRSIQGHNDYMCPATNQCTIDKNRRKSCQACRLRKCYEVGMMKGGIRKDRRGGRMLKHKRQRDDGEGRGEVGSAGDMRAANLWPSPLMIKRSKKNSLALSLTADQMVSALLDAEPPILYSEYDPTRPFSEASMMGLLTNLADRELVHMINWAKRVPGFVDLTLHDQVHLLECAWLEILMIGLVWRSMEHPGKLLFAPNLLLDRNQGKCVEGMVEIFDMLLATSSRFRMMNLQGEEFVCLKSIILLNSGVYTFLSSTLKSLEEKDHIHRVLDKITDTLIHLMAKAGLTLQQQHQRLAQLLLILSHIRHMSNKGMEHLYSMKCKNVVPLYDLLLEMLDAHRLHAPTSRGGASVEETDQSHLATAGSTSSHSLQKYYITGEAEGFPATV

On to `Cc1cccc(OP(=O)(Oc2cccc(C)c2)Oc2cccc(C)c2)c1`, for which the Potency result in assay [1], in assay [2], in [3], in assay [4], in [5] and in assay [6] was “inactive” each time. The Potency result in assay [7] was “inactive”.
For `C1CCC2CCCCC2C1` (configuration not stated), the Potency entry in [8], in assay [2], in assay [9], in [3], in assay [4] and in assay [5] was “inactive” in each case. Besides, the Potency result in assay [6] is “inactive”.
In the case of `ClC(Cl)=C(c1ccc(Cl)cc1)c1ccc(Cl)cc1`, the Potency result in assay [8], in assay [2], in [9], in assay [3], in assay [4] and in assay [5] was “inactive” in each case. The Potency result in assay [6] is “inactive”.
For the compound `CN(C)C1CSSSC1`, the Potency result in [8], in assay [2], in assay [9], in assay [3], in assay [4] and in [5] was “inactive” throughout.
Turning to `ClC1=C(Cl)[C@]2(Cl)[C@@H]3[C@@H]4C[C@@H]([C@H]5O[C@@H]45)[C@@H]3[C@@]1(Cl)C2(Cl)Cl`, the figures for the Potency in [8] and in assay [6] were 68.6 µM (active) and 21.7 µM (active), respectively. In addition, the Potency entry in assay [10], in assay [2], in assay [9] and in assay [5] was “inactive” each time.
`Cn1[nH]nnc1=S`: the Potency entry in assay [8], in assay [2], in assay [9], in assay [3], in [4] and in assay [5] was “inactive” each time.
Consider `CC(=O)/C=C/c1ccc2c(c1)OCO2`, for which the Potency in assay [1] is 68.9 µM (active); in [2], 27.4 µM (active); in assay [6], 17.3 µM (active). Further, the Potency entry in [9] and in assay [5] was “inactive” each time.
As for `C[C@@H]1O[C@@H](O[C@@H]2C=C3CC[C@@H]4[C@H](CC[C@]5(C)[C@@H](c6ccc(=O)oc6)CC[C@]45O)[C@@]3(C)CC2)[C@H](O)[C@H](O)[C@H]1O`, the Potency result in assay [1], in assay [2], in assay [3] and in assay [4] was “inactive” in each case. Also, the Potency in assay [6] was 16.8 µM (active).
For `CC(C)(C)c1ccc(CSc2cnn(C(C)(C)C)c(=O)c2Cl)cc1`, the Potency in assay [8] was 0.0154 µM (active). In addition, the Potency result in [2], in assay [9], in assay [3], in assay [4] and in [5] was “inactive” throughout.
As for `O=[N+]([O-])c1ccc2ccc3cccc4ccc1c2c34`, in [1], the Potency was 0.863 µM (active). The Potency result in [9], in assay [3], in assay [4], in assay [5] and in assay [6] was “inactive” throughout.
Consider `N#CSCSC#N`, for which the Potency in assay [1] is 49.6 µM (active); in assay [3], 11.1 µM (active) and 6.79 µM (active); in [4], 12.5 µM (active) and 13.5 µM (active); in assay [6] it was 2.79 µM (active) and 2.41 µM (active). Besides, the Potency entry in assay [9] and in assay [5] was “inactive” throughout.
For the compound `CC(C)CCCCCCCOP(=O)(Oc1ccccc1)Oc1ccccc1`, the Potency result in assay [8], in [2], in assay [9], in assay [3], in assay [4] and in [5] was “inactive” each time.
Regarding `CC(C)(O)c1cnn2c(-c3ccc(F)c(-c4c(F)cccc4C#N)c3)cnc2n1`, the figures for the Potency in assay [1] and in [6] were 61.1 µM (active) and 4.33 µM (active), respectively. Moreover, the Potency entry in assay [2], in assay [9] and in assay [5] was “inactive” each time.
In the case of `COC[C@H](C)N(C(=O)CCl)c1c(C)csc1C`, the Potency entry in assay [8], in assay [2], in assay [9], in assay [3], in assay [4] and in assay [5] was “inactive” each time. The Potency entry in [6] and in assay [7] was “inactive” each time.
Take `COCC(=O)N(c1c(C)cccc1C)[C@H](C)C(=O)OC`: the Potency result in [8], in assay [2], in assay [9], in assay [3], in assay [4] and in [5] was “inactive” throughout. In addition, the Potency entry in assay [6] and in assay [7] was “inactive” each time.
Turning to `CCCCCCCCCCCCBr`, the Potency entry in assay [8], in assay [2], in assay [9], in assay [3], in assay [4] and in assay [5] was “inactive” throughout. Also, the Potency result in assay [6] is “inactive”.
In the case of `CC(C)OC(=O)C(O)(c1ccc(Cl)cc1)c1ccc(Cl)cc1`, the Potency entry in assay [8], in assay [2], in assay [9], in assay [3], in [4] and in assay [5] was “inactive” throughout. Also, in assay [7], the Potency result is “inactive”. The Potency in [6] is 54.5 µM (active).
Take `CC(C)OS(C)(=O)=O`: the Potency result in assay [8], in [2], in assay [9], in [3], in assay [4] and in assay [5] was “inactive” throughout. In addition, the Potency result in [6] was “inactive”.
In the case of `CC(C)C1CCC(Cc2ccc(Cl)cc2)C1(O)Cn1cncn1` (configuration not stated), the Potency in assay [8] was 48.1 µM (active); in [3], 48.1 µM (active); in assay [4], 53.9 µM (active); in [6] it was 17.1 µM (active). In addition, the Potency result in assay [2], in assay [9], in [5] and in assay [7] was “inactive” in each case.
For `Clc1ccc(-c2ccccc2)cc1`, the Potency result in assay [8], in assay [2], in [9], in assay [3], in assay [4] and in assay [5] was “inactive” throughout. Further, the Potency entry in assay [6] and in [7] was “inactive” throughout.
